# Reference: PubChem BioAssay (NCATS)
# Inconclusive results are not listed. The source made the active and inactive calls. The call rests on the fitted dose curve; in most records, active means well fitted cell-killing curve with a large enough effect; inconclusive means small, poorly fitted or top-dose-only effect; inactive means no such curve, though single readings can be large or run the other way.
# Assay: Quantitative High-Throughput drug screen in 47 multiple myeloma cell lines against the NCATS MIPE library collection: JIM3_ECACC cell viability assay (AID 1918963; further: nearly all actives have a fitted effect of over 35% in size)
# Settings: JIM3 myeloma viability, CellTiter-Glo ATP, 48 h; series mostly up to 45.8 µM
# Method in brief: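 Myeloma cell lines, 500 cells per well, exposed to MIPE 4.0 library compounds for 48 h at 37C, 5% CO2. Viability from ATP by CellTiter-Glo luminescence; normalised to DMSO (100%) and media-only (0%) wells.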
# Potency means the concentration at half of the fitted maximal effect.
row,SMILES,Potency
1,O=C(C=Cc1ccc(O)cc1)c1ccc(O)cc1O,20.9 µM (active)
2,CCc1cc(-c2n[nH]c(C)c2-c2ccc3c(c2)OCCO3)c(O)cc1O,8.33 µM (active)
3,CCCCCCCCCCCCCC(=O)N[C@H](CO)[C@H](O)c1ccc([N+](=O)[O-])cc1,26.4 µM (active)
4,COc1ccc(CCN(C)CCCOc2ccc(S(=O)(=O)c3[nH]c4ccccc4c3C(C)C)cc2)cc1OC,18.7 µM (active)
5,Clc1ccc(COC(Cn2ccnc2)c2ccc(Cl)cc2Cl)c(Cl)c1 (configuration not stated),20.9 µM (active)
6,CCOc1ccccc1N=Nc1c(C)[nH]n(-c2nc(-c3ccccc3)cs2)c1=O,inactive
7,CC1(C)[C@H]2CC[C@]3(C)[C@@H](C(=O)C=C4[C@@H]5C[C@@](C)(C(=O)O)CC[C@]5(C)CC[C@]43C)[C@@]2(C)CC[C@@H]1O,inactive
8,CN(C(Cc1ccc(OS(=O)(=O)c2cccc3cnccc23)cc1)C(=O)N1CCN(c2ccccc2)CC1)S(=O)(=O)c1cccc2cnccc12 (configuration not stated),6.62 µM (active)
9,COc1cc2nc(-c3cc(F)ccc3O)nc(N[C@@H]3CNC[C@@H]3C(C)(C)O)c2cc1OC,7.43 µM (active)
10,Cc1nn(Cc2ccccc2Cl)c(C)c1CN(C)CC(O)COc1ccc(Cl)cc1 (configuration not stated),18.7 µM (active)
11,Nc1ncnc2c1ncn2[C@@H]1O[C@H](CO)[C@@H](O)[C@@H]1O,inactive
12,C=C[C@@H]1CN2CCC1C[C@@H]2C(O)c1ccnc2ccc(OC)cc12 (some centres not stated),inactive
13,CO[C@H]1/C=C\O[C@@]2(C)Oc3c(C)c(O)c4c(O)c(c5c(nc6cc(C)ccn65)c4c3C2=O)NC(=O)C(C)=CC=C[C@H](C)[C@H](O)[C@@H](C)[C@@H](O)[C@@H](C)[C@H](OC(C)=O)[C@H]1C,inactive
14,OC[C@H]1O[C@@H](Oc2ccc(O)cc2)[C@H](O)[C@@H](O)[C@H]1O,10.5 µM (active)
15,O=S(=O)(NCCNCC=Cc1ccc(Br)cc1)c1cccc2cnccc12,16.6 µM (active)
16,C=CC[N+]1([C@H]2C[C@H]3[C@@H]4CC[C@H]5C[C@H](O)[C@@H](N6CCOCC6)C[C@]5(C)[C@@H]4CC[C@]3(C)[C@H]2OC(C)=O)CCCC1,inactive

row,SMILES,Potency
1,C=CCc1cccc(C=NNC(=O)CN2CCN(Cc3ccccc3)CC2)c1O,23.5 µM (active)
2,CC(C)Oc1cc(Nc2nc(N[C@@H](C)c3ccc(F)cn3)ncc2Cl)[nH]n1,8.33 µM (active)
3,CO[C@@H]1C(N(C)C(=O)c2ccccc2)C[C@H]2O[C@]1(C)n1c3ccccc3c3c4c(c5c6ccccc6n2c5c31)C(=O)NC4=O (some centres not stated),6.62 µM (active)
4,CN(C)c1nc(Cc2ccc(NC(=O)c3ccc(C(F)(F)F)cc3)cc2)nc(N(C)C)c1CC(=O)O,inactive
5,CN[C@@H]1CN(c2ccc3c(=O)c(C(=O)O)cn(-c4nccs4)c3n2)C[C@@H]1OC,14.4 µM (active)
6,CC(C)C[C@@H](C(=O)N[C@H](C(=O)OC1CCCC1)c1ccccc1)[C@H](O)C(=O)NO,5.26 µM (active)
7,Cc1ccc2c(c1)c1c(n2CCc2ccc(C)nc2)CCN(C)C1,inactive
8,COc1c(C)cnc(Cn2cnc3c(Cl)nc(N)nc32)c1C,0.148 µM (active)
9,C[C@H]1COC2=C1C(=O)C(=O)c1c2ccc2c1CCCC2(C)C,23.5 µM (active)
10,OC[C@H]1O[C@@H](O[C@H]2[C@@H](O)[C@@](O)(CO)O[C@@H]2CO)[C@H](O)[C@@H](O)[C@@H]1O,inactive
11,CC(=O)NCCC(=O)N[C@@H](CCC(N)=O)C(=O)N[C@@H](CO)C(=O)N[C@@H](CCC(N)=O)C(=O)N[C@@H](CCC(N)=O)C(=O)N[C@H](C(=O)N[C@@H](Cc1ccccc1)C(=O)N[C@]1(C)CCCCCCC=CCCC[C@@](C)(C(=O)N[C@@H](CCC(N)=O)C(=O)N[C@@H](CC(N)=O)C(N)=O)NC(=O)[C@H](CC(C)C)NC(=O)[C@H](CC(C)C)NC(=O)[C@@H](CCCNC(=N)N)NC(=O)[C@H](Cc2c[nH]c3ccccc23)NC(=O)[C@H](CC(C)C)NC(=O)[C@H](CC(N)=O)NC1=O)[C@H](C)O,20.9 µM (active)
12,CC(C)C[C@H](NC(=O)c1cc2ccccc2s1)C(=O)N1CCN(C(=O)[C@H](CO)NS(=O)(=O)c2ccc(Cl)cc2Cl)CC1,20.9 µM (active)
13,COc1ccc2c(c1)c(C1=C(c3c[nH]c4ccccc34)C(=O)NC1=O)cn2CCCN(C)C,13.2 µM (active)
14,Cc1ccc(S(=O)(=O)OCC(=O)Nc2ccc(C(=O)O)c(O)c2)cc1,23.5 µM (active)
15,O=C(c1ccc(C=Cc2n[nH]c3ccccc23)cc1)N1CCNCC1,2.64 µM (active)
16,C[C@@H]1[C@H](O)[C@@H](C)C=CC=CC=CC=CC=CC=CC=C[C@H](O[C@@H]2O[C@H](C)[C@H](O)[C@H](N)[C@@H]2O)C[C@@H]2O[C@](O)(C[C@@H](O)C[C@@H](O)[C@H](O)CC[C@@H](O)C[C@@H](O)CC(=O)O[C@H]1C)C[C@H](O)[C@@H]2C(=O)O,3.32 µM (active)
